Luciferase inh: Firefly luciferase inhibition profiling of diverse chemical library using quantitative high-throughput screening. purified P. pyralis luciferase, luminescence, biochemical. Potency, µM (top dose mostly 115 µM), usual class: inhibitors. 76,000 tested, 2.5% active. AID 1347043, 2019; further: on the % scale 0 is the no-effect control and ±100 the full control effect; nearly all actives have a fitted effect of over 65% in size
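Purified P. pyralis luciferase (10nM final) in 50mM Tris acetate pH 7.5, 10mM Mg acetate, 0.01% Tween-20, 0.05% BSA with 10uM D-luciferin and 10uM ATP. Compounds titrated qHTS. Luminescence imaged on CCD.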
NIH3T3 tox: Cytotoxic Profiling in NIH 3T3 Cell Line of Diverse Libraries Using Quantitative High-Throughput Screening. 94,000 tested, 4.3% active. NIH 3T3 viability, CellTiter-Glo ATP luminescence, 48-72 h. Potency, µM (top dose mostly 96.7 µM), for inactives: at the highest dose activity change, negative = cytotoxicity, usual class: inhibitors; further: on the % scale 0 is the no-effect control and ±100 the full control effect; nearly all actives have a fitted effect of over 55% in size
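Luminescent ATP readout (CellTiter-Glo, 10 min RT) after 48 or 72 hr compound exposure of NIH 3T3 cells seeded at 400 cells/well in 1536-well format; quantitative HTS.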
NPR1 antag: Natriuretic polypeptide receptor (hNpr1) antagonism - Primary qHTS; Atrial natriuretic peptide receptor 1 (Homo sapiens), P16066; HEK293 hNpr1 GloSensor cGMP, ANP-stimulated luminescence; Potency, µM (highest dose often 46.3 µM), without a hit: top-dose activity change, negative = inhibition, hits mostly inhibitors; 76,000 tested, 1.6% active; AID 1347048, 2019; calls by dose curve; further: on the % scale 0 is the no-effect control and ±100 the full control effect; nearly all actives have a fitted effect of over 60% in size
Target sequence (P16066 whole entry, looked up): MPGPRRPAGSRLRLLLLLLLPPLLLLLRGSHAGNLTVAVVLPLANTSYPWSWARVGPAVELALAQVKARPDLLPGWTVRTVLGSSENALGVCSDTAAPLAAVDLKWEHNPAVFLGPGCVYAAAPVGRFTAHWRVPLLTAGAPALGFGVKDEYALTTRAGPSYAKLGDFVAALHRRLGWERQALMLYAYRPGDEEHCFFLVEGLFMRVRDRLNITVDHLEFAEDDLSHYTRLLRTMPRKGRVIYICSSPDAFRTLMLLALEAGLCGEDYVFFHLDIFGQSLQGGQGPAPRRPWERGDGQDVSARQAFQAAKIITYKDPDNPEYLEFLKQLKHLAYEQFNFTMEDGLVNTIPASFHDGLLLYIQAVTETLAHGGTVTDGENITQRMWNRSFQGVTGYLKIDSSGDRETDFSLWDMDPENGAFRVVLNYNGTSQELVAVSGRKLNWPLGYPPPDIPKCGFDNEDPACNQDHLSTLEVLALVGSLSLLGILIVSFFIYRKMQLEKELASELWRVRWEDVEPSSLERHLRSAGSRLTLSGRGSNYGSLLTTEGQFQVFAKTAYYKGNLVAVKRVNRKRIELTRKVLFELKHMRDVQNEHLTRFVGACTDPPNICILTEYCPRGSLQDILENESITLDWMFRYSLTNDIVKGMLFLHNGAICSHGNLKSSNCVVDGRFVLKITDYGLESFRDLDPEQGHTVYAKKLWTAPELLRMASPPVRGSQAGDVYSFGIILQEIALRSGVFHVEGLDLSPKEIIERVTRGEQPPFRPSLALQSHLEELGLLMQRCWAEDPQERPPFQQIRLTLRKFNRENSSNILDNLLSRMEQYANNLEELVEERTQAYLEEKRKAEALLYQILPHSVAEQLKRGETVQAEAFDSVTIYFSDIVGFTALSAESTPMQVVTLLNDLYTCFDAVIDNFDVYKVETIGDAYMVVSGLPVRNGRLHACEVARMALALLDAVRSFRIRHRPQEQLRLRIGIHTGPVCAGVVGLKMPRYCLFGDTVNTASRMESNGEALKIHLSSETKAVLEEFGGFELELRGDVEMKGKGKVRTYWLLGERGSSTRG
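Compound pre-incubated 30 min at room temperature on GloSensor-loaded HEK293 cells stably carrying hNpr1 and the pGS-40F cGMP biosensor. Stimulation uses hNppA at 0.1 nM final; luminescence is taken at baseline and 20 min post-agonist.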
HEK293 tox: Cytotoxic Profiling in HEK 293 Cell Line of Diverse Libraries Using Quantitative High-Throughput Screening; HEK 293 viability, ATP luminescence (CellTiter-Glo), 48-72 h; 94,000 tested, 6.6% active; Potency, µM (titrated, usually from 115 µM), for inactives: at the top dose activity change, negative = cytotoxicity, usual class: inhibitors; AID 1345083, 2018; further: on the % scale 0 is the no-effect control and ±100 the full control effect; nearly all actives have a fitted effect of over 60% in size
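CellTiter-Glo luminescence (cellular ATP) was read after 48 or 72 hr of compound exposure at 37 degree Celsius. Cells were HEK 293 plated at 250 cells/well.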
NPR1 antag cnf: Natriuretic polypeptide receptor (hNpr1) antagonism - Confirmation; 1,400 tested, 76% active; Potency, µM (highest dose often 57.6 µM), for the others: at the top dose activity change, negative = inhibition, hits mostly inhibitors; shares compounds with NPR1 antag; HEK293 hNpr1 cGMP GloSensor luminescence, ANP-stimulated; calls by dose curve; further: nearly all actives have a fitted effect of over 70% in size
NPR2 antag: Natriuretic polypeptide receptor (hNpr2) antagonism - Subtype selectivity assay. shares compounds with NPR1 antag. HEK293 hNpr2 GloSensor cGMP luminescence, CNP-stimulated. Potency, µM (series often up to 57.6 µM), for inactives: at the highest dose activity change, negative = inhibition, most hits filed as inhibitors. 1,400 tested, 67% active. AID 1347046, 2019; calls by dose curve; further: nearly all actives have a fitted effect of over 70% in size
FLuc counter: Natriuretic polypeptide receptor (hNpr1) antagonism - Confirmation firefly luciferase (FLuc) inhibition counterscreen | shares compounds with NPR1 antag | 1,400 tested, 0.7% active | purified FLuc enzyme, luminescence, Km substrate | Potency, µM (titrated, usually from 57.6 µM), inactives show at the top dose activity change, negative = inhibition, most hits filed as inhibitors; further: series mostly up to about 58 µM; 0% is about no effect
GloSensor cGMP: Natriuretic polypeptide receptor (hNpr1) antagonism - Counterscreen GloSensor control cell line; AID 1347051, 2019; HEK293 GloSensor cGMP, SNP-stimulated, luminescence; shares compounds with NPR1 antag; Potency, µM (highest dose often 57.6 µM), for inactives: top-dose activity change, negative = inhibition, most hits filed as inhibitors; 1,400 tested, 69% active; calls by dose curve; further: on the % scale 0 is the no-effect control and ±100 the full control effect; nearly all actives have a fitted effect of over 70% in size
The depositor's hits bear a star; i = inactive; ? = inconclusive; · = not tested or not shown; [ ] = dose if it differs, or a comment. This is a sample that favours compounds with a hit; in the whole collection about 11% have one here. Unless noted, the call rests on the fitted dose curve; in most records, active means well fitted curve in the direction sought with a large enough effect; inconclusive means small, poorly fitted or top-dose-only effect, or another doubt; inactive means no such curve, though single readings can be large; an effect the other way counts as inactive or inconclusive. Potency means the concentration at half of the fitted maximal effect.

SMILES	Luciferase inh	NIH3T3 tox	NPR1 antag	HEK293 tox	NPR1 antag cnf	NPR2 antag	FLuc counter	GloSensor cGMP
O=C(COc1ccccc1)N1CCN(C(=O)c2nnn3c2COC(c2ccc(Cl)cc2)C3)CC1 (stereo unspecified)	i	?	11µM*	25µM*	22µM*	22µM*	-1%	19µM*
COc1ccc(-c2cnc3[nH]cc(CC(=O)Nc4ccc(OC)nc4)c3c2)cc1	i	?	?	?	?	?	-1%[86.2 µM]	?
Cn1cc(CC(=O)N2CCCc3ncc(C(=O)Nc4cccc(Cl)c4)cc32)c2ccccc21	i	?	-24%	?	-30%	-28%	-1%	-23%
CCc1cnc(C)nc1N1CCOC(c2ccc(Cl)cc2)C1 (stereo unspecified)	i	?	10µM*	11µM*	14µM*	15µM*	0%	12µM*
Cc1ccc(C)c(Cn2c(-c3ccc(Cl)cc3)nc(C)c(CCO)c2=O)c1	i	?	4%	?	·	·	·	·
Cc1ccc(NC(=O)c2cc3n(n2)CC(c2ccc4c(c2)OCO4)OC3)cc1Cl (stereo unspecified)	i	?	?	?	?	?	-4%	-28%
COc1ccc(CC(=O)N2CCCN(c3cc(-c4ccc(OC)cc4)[nH]n3)CC2)cc1	i	?	?	?	?	?	0%	-19%
Cc1ccc(C(=O)N2CC(Oc3ccc(F)cc3F)C2)cc1	·	-20%	·	-12%	·	·	·	·
COc1ccc(NC(=O)c2ccc3c(c2)NC(C)(COc2ccccc2)CO3)cn1 (stereo unspecified)	i	?	?	?	·	·	·	·
c1cc2c(cc1-c1noc(-c3nc(-c4ccc5c(c4)OCO5)no3)n1)OCO2	i	i	-9%	13%	·	·	·	·
COc1ccc(C(=O)N2CCC3(CC2)N=C(c2cccc(Br)c2)NO3)cc1F	i	?	?	?	?	?	6%	27µM*
Cn1c(C(=O)NCC2CC2)nc2nc(-c3ccccc3)c(Cl)cc21	i	?	·	-6%[172 µM]	·	·	·	·
O=C(Nc1ccccc1)N1CCn2c(nn(-c3ccc(C(F)(F)F)cc3)c2=O)C1	i	?	?	45µM*	?	?	-2%[86.2 µM]	?
NC(=O)Cc1c[nH]c2ncc(-c3ccccc3C(F)(F)F)cc12	i	-28%[138 µM]	?	?	31µM*	?	-3%[86.2 µM]	35µM*
COc1cccc(-c2noc(CC3CCN(C(=O)c4ccc(C(C)C)cc4)CC3)n2)c1	i	?	10µM*	35µM*	14µM*	17µM*	-5%	14µM*
Cc1cnc(C2CC2)n1CCNS(=O)(=O)c1ccccc1Cl	i	4%	-4%	-3%	·	·	·	·
CC(=O)Nc1cccc(C(=O)NC2CCCN(c3cc(-c4ccc(F)cc4)[nH]n3)C2)c1 (stereo unspecified)	?	-21%	-1%	?	·	·	·	·
COc1ccc(-c2cccc(C(=O)N3CCN(C(=O)c4ccccc4C)CC3)c2)nn1	·	-4%	·	i	·	·	·	·
CCOCCNc1ncnc2c1CN(C1CCNC1)C(=O)CN2C (stereo unspecified)	·	3%	·	i	·	·	·	·
O=C1Nc2ccccc2OCC12CCN(Cc1ccc(F)cc1)CC2	i	-3%	-21%	1%	·	·	·	·
COc1ccccc1CNC(=O)C1CCc2ncc(-c3ccsc3)n2C1 (stereo unspecified)	i	-14%	-21%	?	?	-28%	0%	12%
COc1ccccc1CC(=O)N1CCC(Cc2nc(-c3ccc(F)cc3)no2)CC1	i	?	1.3µM*	?	2.4µM*	2.4µM*	4%	1.9µM*
Cn1nc2n(c1=O)CCN(S(=O)(=O)c1ccccc1C(F)(F)F)CC2	i	-13%	-1%	-13%	·	·	·	·
COCCNC(=O)c1nc2sccn2c1-c1ccc(C)cc1	·	-33%[138 µM]	·	?	·	·	·	·
COCCOc1ccc2c(n1)CCN(C(=O)c1ccc(OC)cc1)C2	i	-10%	2%	5%	·	·	·	·
SMILES	Luciferase inh	NIH3T3 tox	NPR1 antag	HEK293 tox	NPR1 antag cnf	NPR2 antag	FLuc counter	GloSensor cGMP
COc1ccc(-c2cc3c(=O)n(CCNC(=O)c4n[nH]c5c4CCCC5)ccn3n2)cc1	?	-2%	?	-13%	·	·	·	·
COc1ccccc1CCC(=O)N1CCC2(CC1)N=C(c1cccc(Br)c1)NO2	i	?	-26%	?	?	?	3%	-30%
O=C(c1ccncc1)N1CC2CCC(C1)N2Cc1ccc(-c2cncnc2)cc1	·	-28%	·	?	·	·	·	·
Cc1ccc(C2Cn3nnc(C(=O)N4CCN(C(=O)c5cccc(Cl)c5)CC4)c3CO2)cc1 (stereo unspecified)	i	?	?	32µM*	15µM*	22µM*	2%	14µM*
O=C(Nc1ccc(Cl)cc1)c1cc2n(n1)CC(c1ccc3c(c1)OCO3)OC2 (stereo unspecified)	i	?	13µM*	?	24µM*	22µM*	-15%	22µM*
Clc1ccc2nc(N3CCC(NCCc4cccnc4)CC3)sc2c1	i	18µM*	13µM*	14µM*	24µM*	24µM*	-28%	22µM*
COCCNc1ncc(-c2ccc(SC)cc2)c2c1OCC2	?	?	3%[70.6 µM]	?	·	·	·	·
Cc1nn2c(c1-c1cccnc1N1CCOCC1)N(C(=O)Cc1cccc(Cl)c1)CCC2	i	?	-21%	4%	-27%	?	0%	7%
O=C(CCc1ccccc1)N1CCC(c2nc(C3CCOCC3)no2)C1 (stereo unspecified)	i	-10%	-18%	-11%	-17%	-2%	-2%	-12%

Screening results (PubChem BioAssay)
